The list is not random: actives were taken first. Their share in the collection is about 7.4%.
Rab9 promoter act: activates the Rab9 promoter; 320,000 compounds, 2.8% hits; Potency, µM (series often up to 9.22 µM), for inactives: at the highest dose activation, negative = inhibition, usual class: activators; Huh7 Rab9 promoter-luciferase reporter, luminescence, 24 h; further: % of control where 0% means no effect; nearly all actives have a fitted effect of over 60% in size
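Cell-based reporter: Huh7 stable for Rab9 promoter-driven luciferase, plated in reduced-serum medium with 10% FBS at 1500 cells/well, compound-treated 24 h at 37 °C, luminescence read after 10 min reagent.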
ELG1 genotox: induces genotoxicity in HEK293T cells with luciferase-tagged ELG1. HEK293T ELG1-luciferase reporter, luminescence, 16 h. Potency, µM (series often up to 46 µM), for inactives: top-dose activity change, positive = activation, most hits filed as activators. 330,000 compounds, 1.3% hits. AID 504466; further: % of control where 0% means no effect; nearly all actives have a fitted effect of over 60% in size
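ELG1-luciferase HEK293T cells, 2,000/well; compound pinned in; 16 hr, 37 °C, 5% CO2; ONE-Glo, 30 min RT; luminescence on CCD imager.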
SMN2 splice enh: SMN2 splice variant enhancement. HEK293 SMN2-luciferase splicing reporter, luminescence, 30-36 h. Potency, µM (top dose mostly 46.1 µM), inactives show at the highest dose activity change, positive = activation, usual class: activators. 210,000 compounds, 2.8% hits. AID 1458; further: % of control where 0% means no effect; nearly all actives have a fitted effect of over 55% in size
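HEK293 cells carry an SMN2 […]–luciferase reporter in which exon 7 inclusion puts luciferase in frame. Cells were plated 10-12 h before compound addition, then incubated 30-36 h at 37C. ONE-Glo luminescence was read; sodium butyrate at 4.5 mM final served as control.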
FLuc counter: counter-screen for miR-21 project: firefly luciferase inhibitors or activators; P08659; purified FLuc, Km substrates, luminescence inhibition; 360,000 compounds, 6.9% hits; Potency, µM (doses to about 57.5 µM), without a hit: at the highest dose activity change, negative = inhibition, actives largely listed as inhibitors; AID 588342;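 further: plate controls were vehicle for no effect and reference inhibitor for full effect; nearly all actives have a fitted effect of over 55% in size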
Target sequence (P08659 whole entry, looked up): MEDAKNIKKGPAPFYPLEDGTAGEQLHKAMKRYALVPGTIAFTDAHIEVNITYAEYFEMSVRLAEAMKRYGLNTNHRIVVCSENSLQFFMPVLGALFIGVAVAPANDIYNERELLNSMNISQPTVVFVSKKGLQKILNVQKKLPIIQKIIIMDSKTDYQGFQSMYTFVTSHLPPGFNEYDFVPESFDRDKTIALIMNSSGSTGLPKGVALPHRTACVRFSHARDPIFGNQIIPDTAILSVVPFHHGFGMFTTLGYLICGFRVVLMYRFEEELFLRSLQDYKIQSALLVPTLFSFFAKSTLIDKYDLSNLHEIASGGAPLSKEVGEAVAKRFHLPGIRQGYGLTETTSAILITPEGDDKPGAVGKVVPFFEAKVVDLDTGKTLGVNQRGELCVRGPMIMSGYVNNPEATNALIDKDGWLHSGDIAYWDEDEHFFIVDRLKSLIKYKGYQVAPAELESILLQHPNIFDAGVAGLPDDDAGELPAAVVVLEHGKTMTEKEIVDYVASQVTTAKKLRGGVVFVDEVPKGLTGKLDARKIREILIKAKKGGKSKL
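Purified P. pyralis luciferase, 10 nM final, with Km-level 10 uM D-luciferin and 10 uM ATP in 50 mM Tris acetate pH 7.5, 10 mM Mg acetate, 0.01% Tween-20, 0.05% BSA; 6-point qHTS titration about 60 µM downward; luminescence read.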
NPC1 promoter act: NPC1 promoter activation | Huh7 NPC1 promoter luciferase reporter, 24 h | Potency, µM (doses to about 9.22 µM), for inactives: top-dose activation, actives largely listed as activators | 320,000 compounds, 2.4% hits | AID 485313; further: % of control where 0% means no effect; nearly all actives have a fitted effect of over 60% in size
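NPC1 promoter–luciferase Huh7 cells; 24 h compound; luminescence.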
* marks the source's active call; other numbers are inactive results; ? = inconclusive; . = no result given; [ ] = another dose, or the depositor's remark. The call rests on the fitted dose curve; in most records, active means well fitted curve in the direction sought with a large enough effect; inconclusive means small, poorly fitted or top-dose-only effect, or another doubt; inactive means no such curve, though single readings can be large; an effect the other way counts as inactive or inconclusive. Potency means the concentration at half of the fitted maximal effect.

SMILES	Rab9 promoter act	ELG1 genotox	SMN2 splice enh	FLuc counter	NPC1 promoter act
CCC/C(=N\NC(=O)c1csc(C)c1C)c1cccs1	3.2µM*	10µM*	16µM*	4.8µM*	?
CC(C)c1ccc(/C=C/C2=NNC(=O)CC2)cc1	?	?	10µM*	5.4µM*	-18%
O=C(COC(=O)c1ccc(O)cc1O)c1ccc(Cl)cc1	0%	13%	.	17µM*	13%
O=C(N/N=C/c1ccc(Cl)c([N+](=O)[O-])c1)c1ccc2nc[nH]c2c1	-6%	-1%	-6%	?	-4%
CC1(C)OC(=O)C(=Cc2ccc(-c3ccc(S(N)(=O)=O)cc3)o2)C(=O)O1	1%	?	4%	11µM*	-4%
Cc1cc(C)n(-c2ccc(C(=O)Nc3nc4ccccc4s3)cc2)n1	?	?	17%	2.7µM*	2.5µM*
CCC(c1nnnn1C1CCCCC1)N1CCN(C(=O)c2ccco2)CC1 (stereo not drawn)	0%	1%	.	-2%	-6%
CCCOc1ccc(-c2nc(=S)[nH][nH]2)cc1	?	?	13µM*	?	28%
Cc1ccc(CNC(=O)Nc2ccc(Cl)cc2)cc1	4µM*	?	.	-8%	?
Cc1c(CC(=O)O)c(=O)oc2cc(OCc3ccc(F)cc3Cl)ccc12	3%	6%	.	17µM*	-1%
COc1cc(C/C=C\c2ccccc2)c(OC)cc1O	.	.	-2%	.	.
CC(=O)Nc1ccc(Nc2cc(-c3ccccc3)nc3ncnn23)cc1	-9%	2%	.	-4%	-2%
N/C(=N\OC(=O)COc1ccc2ccccc2c1Br)c1ccccn1	?	?	?	21µM*	?
Clc1ccc(OCCCc2nc(-c3ccncc3)no2)c(Cl)c1	-2%	-5%	-26%	-16%	-1%
CCC(C)c1ccc(NC(=O)NCc2cccnc2)cc1 (stereo not drawn)	11%	-2%	.	-13%	9%
NC(=NC(=O)c1ccccc1)N1CCN(C(c2ccccc2)c2ccccc2)CC1	0%	-10%	.	-1%	-6%
COc1cc(OC)c(OC)cc1/C=C/c1cc(C(=O)O)c2ccccc2n1	-8%	3%	-8%	11µM*	-1%
CCN(CC)c1ccc(NC(=O)C(Cc2ccccc2)NS(=O)(=O)c2ccc(Br)s2)c(C)c1 (stereo not drawn)	.	.	-7%	?	.
N[C@@H](Cc1ccnnc1)C(=O)O	.	.	-5%[9.22 µM]	.	.
COc1ccc(-c2ccc(SCC(=O)NC3CCCCC3)nn2)cc1	2.2µM*	?	.	1.7µM*	?
O=S(=O)(NC1CCCCC1)c1ccc(N2CCOCC2)nc1	5%	-1%	.	-3%	1%
O=C(NCCc1ccccc1)c1ccccc1NC(=O)C1CCCCC1C(=O)O (stereo not drawn)	2µM*	?	11µM*	?	?
COc1ccc(NC(=O)C(=O)c2cn(CC(=O)N3CCCC3)c3ccccc23)cc1OC	4%	-12%	.	?	-11%
CC(=O)N[C@H](Cc1c[nH]c2ccccc12)C(=O)O	.	.	-12%[9.22 µM]	.	.
COc1ccc(NN=Nc2ccc([N+](=O)[O-])cc2)cc1	3.5µM*	?	.	2.4µM*	?
SMILES	Rab9 promoter act	ELG1 genotox	SMN2 splice enh	FLuc counter	NPC1 promoter act
CCOC(=O)c1cccc(NC(=O)c2cc3sccc3n2C)c1	0.89µM*	?	14µM*	24µM*	0.35µM*
COC(=O)CCC(NC(=O)c1cc(-c2ccc3c(c2)OCCO3)oc1C)C(=O)OC (stereo not drawn)	-11%	4%	6%	17µM*	-1%
CCCCn1c(=O)c2oc3ccccc3c2n(CC(=O)Nc2cccc(Cl)c2C)c1=O	.	.	.	-5%	.
CCOC(=O)/C(C#N)=C/c1ccc(N2CCN(C)CC2)cc1	1%	-2%	5%	27µM*	-2%
Cc1ccc(C)c(-c2nc3cc(N)ccc3o2)c1	?	10µM*	11µM*	13µM*	20%
O=C1Oc2ccccc2C(=O)/C1=C\N1C(=O)N/C(=C\c2ccccc2O)C1=O	.	.	0%[9.22 µM]	.	.
COCCN(C(=O)c1snc(C(N)=O)c1N)C(C(=O)NC1CCCCC1)c1ccc(F)cc1 (stereo not drawn)	5%	2%	.	-2%	1%
COc1ccc(NC(=O)c2csc3c2CCCCC3)c(OC)c1	5%	-3%	9%	?	0%
COC(=O)c1c(-c2ccccc2)csc1NC(=O)c1ccco1	?	2.3µM*	-1%	5.4µM*	2.8µM*
CC1C/C(=C/c2ccccn2)C(=O)/C(=C/c2ccccn2)C1 (stereo not drawn)	-43%	-17%	-76%	-11%	-42%
COc1ccc(C(=O)COC(=O)c2cc(=O)[nH]c3ccccc23)c(OC)c1	2.2µM*	?	.	?	3.2µM*
CCC(=O)Nc1cc(C)c(NC(=O)c2ccco2)cn1	-2%	-1%	-14%	4%	1%
Cc1ccc(NC(=O)/C(C#N)=C/c2ccc(C)o2)cc1	.	.	7.1µM*	1.9µM*	.
COc1ccc(/C(=C\C(=O)O)c2nccc3cc(OC)c(OC)cc23)cc1OC	.	.	12%	.	.
COc1ccccc1CCNC(=O)C(=O)c1cn(CC(=O)N2CCCC2)c2ccccc12	26%	2%	.	11µM*	23%
O=C(Nc1ccc(N2CCOCC2)c(F)c1)c1cccs1	0.4µM*	6.5µM*	.	4.3µM*	0.5µM*
O=C(O)c1cccc(-n2cccc2C=C2C(=O)c3ccccc3C2=O)c1	-3%	9%	.	12µM*	-2%
CCNC(=O)[C@H](C)/C=C/C(NC(=O)OCc1ccccc1)c1ccc(C(=O)OC)cc1 (stereo partly drawn)	.	.	-9%	.	.
COC(=O)c1cccc(C(=O)Nc2cnc3ccccc3c2)n1	?	10%	-5%	24µM*	4µM*
Cc1ccc(C(=O)/C=C/c2ccc(Br)cc2)o1	-2%	10%	-5%	2.4µM*	-4%
COC(=O)c1cc(-c2ccccc2)on1	1%	2%	8%	17µM*	-21%
CC(C)NC(=S)N/N=C1\CCCCc2ccccc21	-4%	-1%	-6%	1%	-1%
Cc1cc(NC(=O)c2cccc(F)c2)no1	26%	?	14%	?	26%
Nc1[nH]n(-c2ccccc2)c(=O)c1N=Nc1ccc2c(c1)OCCO2	0.5µM*	?	2.2µM*	0.6µM*	2µM*
CC(=O)Oc1ccc(/C=C2/CCc3ccccc3C2=O)cc1	15%	?	.	0.6µM*	-4%
O=c1[nH]cc([N+](=O)[O-])cc1Br	0%	-2%	3%	-2%	-3%
O=C(Nc1ccc2c(c1)OCCO2)C(=S)NCc1ccccc1	25%	10%	?	6µM*	17%
C=CCn1c(SCc2ccccc2F)nc2cc(C(=O)O)ccc2c1=O	-1%	2%	.	3%	-5%
CCCOc1ccc(NC(=O)CC2C(=O)N(c3cccc(OC)c3)C(=O)N2CCc2ccncc2)cc1 (stereo not drawn)	.	.	.	5%	.
O=C(O/N=C1\CCS(=O)(=O)c2sccc21)c1ccc(F)cc1	-5%	0%	3%	?	-1%

Bioassay records: PubChem BioAssay, National Center for Advancing Translational Sciences (NCATS)
